Among the test systems are DU-145 prostate; K-562 leukemia; MALME-3M melanoma; MDA-MB-231 breast; RXF 393 renal; SF-268 CNS; SF-295 CNS; SF-539 CNS; UACC-257 melanoma; M14 melanoma; HCT-15 colon; HT29 colon; SNB-75 CNS; SNB-19 CNS; U251 CNS; PC-3 prostate; SK-MEL-5 melanoma; LOX IMVI melanoma; SK-MEL-28 melanoma; UACC-62 melanoma.
What all share (experiment): NCI-60 one-dose screen, 48 h (100 = growth as untreated, 0 = no growth, -100 = all killed)
Holding throughout (settings): 10 µM unless noted

Compounds without any hit were thinned out: in the full panel of roughly 83,000, 20% have a hit.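 Testing used 96-well plates and a 48-hour single-concentration exposure. Example: -40 means 40% of the starting cells died.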 A number with no mark means an inactive call. The source made the active and inactive calls. Rule for the calls: active = growth percent below 10; inactive = the rest.

For `CCOP(=O)(OCC)OC[C@]12CCC(C)(C)CC1C1=CC[C@@H]3[C@@]4(C)CCCNC(C)(C)[C@@H]4CC[C@@]3(C)[C@]1(C)CC2` (stereo partly specified), the growth in the test with DU-145 prostate was 82.6%; in the test with K-562 leukemia it was 2.53% (active); in the test with MALME-3M melanoma, 103%; with MDA-MB-231 breast it was 81.1%; in the test with RXF 393 renal it was 64%; in the test with SF-268 CNS, 80.2%. The growth in the test with SF-295 CNS is 99.3%; in the test on SF-539 CNS it was 86.3%; in the test with UACC-257 melanoma, 98.2%; with M14 melanoma, 83.3%; with HCT-15 colon, 44.3%; with HT29 colon, 42%. Also, the growth in the test with SNB-75 CNS was 93.6%; in the test with SNB-19 CNS, 87%; in the test on U251 CNS it was 56.3%; in the test with PC-3 prostate, 51.3%; with SK-MEL-5 melanoma, 80.7%; with LOX IMVI melanoma, 25.3%. The growth with SK-MEL-28 melanoma is 101%.
Regarding `CCc1cccc2c3c(sc12)C(c1ccc(F)cc1)C(C#N)=C(/N=C/c1ccc(Cl)cc1)O3` (stereo unspecified), the growth is 29% with DU-145 prostate; 10.5% with K-562 leukemia; 57.2% with MALME-3M melanoma; 30.3% in the test with MDA-MB-231 breast; -7.19% (active) in the test on RXF 393 renal; 43.5% in the test on SF-268 CNS. Also, the growth in the test on SF-295 CNS is 6.46% (active); in the test on SF-539 CNS, -6.53% (active); in the test with UACC-257 melanoma, 69.4%; in the test with M14 melanoma, 9.94% (active); in the test on HCT-15 colon, 12.9%; in the test on HT29 colon, -18.9% (active). In addition, the growth in the test with SNB-75 CNS was 34.8%; in the test with SNB-19 CNS, 27.1%; in the test on U251 CNS, 14.5%; in the test with PC-3 prostate it was 21.7%; in the test with SK-MEL-5 melanoma, 32.4%; with LOX IMVI melanoma it was 30.3%. In the test on SK-MEL-28 melanoma, the growth was 61.9%.
Take `C/C(=N/N)c1nnn(-c2ccc(Br)cc2)c1C`: the growth with DU-145 prostate is 108%; in the test with K-562 leukemia, 91.2%; with MALME-3M melanoma it was 102%; in the test on MDA-MB-231 breast, 101%; with RXF 393 renal, 103%; in the test on SF-268 CNS, 97.8%. In addition, the growth with SF-295 CNS is 94.2%; in the test with SF-539 CNS it was 93.1%; with UACC-257 melanoma it was 105%; in the test with M14 melanoma it was 105%; in the test on HCT-15 colon, 103%; with HT29 colon, 106%. Further, the growth in the test on SNB-75 CNS is 98.1%; in the test on SNB-19 CNS, 97.9%; with U251 CNS, 98.6%; in the test with PC-3 prostate, 95.8%; with SK-MEL-5 melanoma, 99.6%; with UACC-62 melanoma it was 98.1%. In addition, the growth in the test on SK-MEL-28 melanoma was 99.2%.
Take `CNC(=O)c1cc(Oc2ccc3c(c2)sc2nc(-c4ccc(N(C)C)cc4)cn23)ccn1`: the growth was 20.2% in the test with DU-145 prostate; 11.8% in the test on K-562 leukemia; 57.5% in the test with MALME-3M melanoma; 15.9% in the test with MDA-MB-231 breast; 13.9% with RXF 393 renal; 45.7% with SF-268 CNS. Further, the growth in the test on SF-295 CNS was 8.54% (active); with SF-539 CNS, -14% (active); with UACC-257 melanoma, 78.8%; with M14 melanoma it was 19.1%; in the test with HCT-15 colon, 8.11% (active); with HT29 colon it was -16.1% (active). For the same molecule, the growth in the test with SNB-75 CNS was 17.8%; with SNB-19 CNS, 25%; in the test with U251 CNS, 13.5%; with PC-3 prostate it was 32.4%; in the test with SK-MEL-5 melanoma, 11.9%; with LOX IMVI melanoma it was 0.0095% (active). The growth with SK-MEL-28 melanoma was 56.8%.
As to `O=S(=O)(NCCCNc1nccc(-c2[nH]c(-c3ccccc3)nc2-c2ccc(F)c(O)c2)n1)c1cccc2ccccc12`, the growth in the test on DU-145 prostate is 61.5%; in the test on K-562 leukemia, 23.3%; in the test with MALME-3M melanoma, 32.8%; in the test with MDA-MB-231 breast it was 77.2%; in the test with RXF 393 renal, 75.4%; in the test on SF-268 CNS, 75.3%. Also, the growth in the test on SF-295 CNS is 45.7%; in the test with SF-539 CNS it was 93.7%; in the test on UACC-257 melanoma it was 44.1%; with M14 melanoma, 29.4%; in the test on HCT-15 colon, 39.4%; with HT29 colon, 101%. Besides, the growth with SNB-75 CNS is 75.4%; in the test with SNB-19 CNS it was 76.5%; with U251 CNS, 50.5%; with PC-3 prostate, 52.8%; in the test on SK-MEL-5 melanoma, 34.1%; in the test on LOX IMVI melanoma it was 31.9%. Also, the growth in the test on SK-MEL-28 melanoma is 54.3%.
Turning to `CCCNNC(=O)c1ccc(-c2ccc(NC(=O)CCCCCCC(=O)N[C@H](C(=O)N3C[C@H](O)C[C@H]3C(=O)N[C@@H](C)c3ccc(-c4scnc4C)cc3)C(C)(C)C)cc2)cc1`, the growth in the test with DU-145 prostate is 32.4%; in the test with K-562 leukemia, 15.5%; in the test with MALME-3M melanoma, 32%; with MDA-MB-231 breast it was 24.1%; with RXF 393 renal, -33% (active); in the test on SF-268 CNS, 46.3%. The growth is 46.8% with SF-295 CNS; 27.3% in the test on SF-539 CNS; 23.6% with UACC-257 melanoma; 39.8% in the test on M14 melanoma; 97.5% in the test on HCT-15 colon; 5.44% (active) in the test with HT29 colon. In addition, the growth with SNB-75 CNS was 55.1%; with SNB-19 CNS it was 28.6%; with U251 CNS it was 17.1%; with PC-3 prostate, 37.2%; in the test with SK-MEL-5 melanoma it was -0.921% (active); in the test with UACC-62 melanoma it was -5.46% (active). Further, the growth in the test with SK-MEL-28 melanoma was 23.9%.
With `C[C@]12CC[C@H]3[C@@H](CC=C4C[C@@H](O)CC[C@@]43C)[C@@H]1CC[C@@H]2[C@](C)(O)CCc1cccnc1`, the growth in the test with DU-145 prostate is 53.5%; in the test with K-562 leukemia it was 26.4%; in the test with MALME-3M melanoma, 47%; with MDA-MB-231 breast, 77.2%; in the test with RXF 393 renal, 66.4%; in the test with SF-268 CNS, 70.7%. Moreover, the growth with SF-295 CNS is 45%; in the test with SF-539 CNS, 66.2%; with UACC-257 melanoma, 53.8%; in the test with M14 melanoma, 85.6%; with HCT-15 colon, 70.2%; in the test on HT29 colon, 69.1%. For the same molecule, the growth was 62% in the test with SNB-75 CNS; 71.4% in the test with SNB-19 CNS; 74.1% with U251 CNS; 70.1% in the test with PC-3 prostate; 7.89% (active) with SK-MEL-5 melanoma; 75.9% in the test with LOX IMVI melanoma.
With `O=S(=O)(Oc1ccc(-c2cn3ccoc3n2)cc1)C1CCCCC1`, the growth is 107% with DU-145 prostate; 89.5% in the test with K-562 leukemia; 103% in the test with MALME-3M melanoma; 105% in the test on MDA-MB-231 breast; 122% with RXF 393 renal; 108% in the test with SF-268 CNS. The growth was 93.8% in the test with SF-295 CNS; 97% in the test on SF-539 CNS; 106% in the test on UACC-257 melanoma; 104% with M14 melanoma; 62.7% with HCT-15 colon; 96.7% in the test on HT29 colon. The growth was 124% in the test on SNB-75 CNS; 97.1% with SNB-19 CNS; 104% with U251 CNS; 91.5% with PC-3 prostate; 91.1% with SK-MEL-5 melanoma; 100% in the test on LOX IMVI melanoma. Further, in the test on SK-MEL-28 melanoma, the growth is 100%.

For the origin of these results see PubChem BioAssay (NCI).
